# Inconclusive results are not listed. Entries that show only a call come without a potency. Activity calls are given as the source filed them. The call rests on the fitted dose curve; in most records, active means well fitted inhibition curve with a large enough effect; inconclusive means small, poorly fitted or top-dose-only effect; inactive means flat fitted curve, though single readings scatter.
# What was measured:
# Assay in all cases: qHTS profiling for inhibitors of Plasmodium falciparum proliferation (AID 504749); further: nearly all actives have a fitted effect of over 60% in size
# Conditions in all cases: P. falciparum in erythrocytes, SYBR Green DNA, 72 h; series mostly up to 28.7 µM
# DIV17 = system: DIV17
# Procedure, shortened: (§1)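 Fluorescence of SYBR Green-bound parasite DNA, read at 485/535 nm, served as the growth measure. Infected erythrocytes were cultured with compound 72 h; artemisinin (0.29 uM) and DMSO wells defined the normalization range.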
# DIV30 = system: DIV30
# Procedure, shortened: as §1
# Dd2 = system: Dd2
# Procedure, shortened: as §1
# ECU = system: ECU
# Procedure, shortened: as §1
# FAB9 = system: FAB9
# Procedure, shortened: as §1
# GB4 = system: GB4
# Procedure, shortened: as §1
# HB3 = system: HB3
# Procedure, shortened: as §1
# ICS = system: ICS
# Procedure, shortened: as §1
# JCK = system: JCK
# Procedure, shortened: as §1
# N140 = system: N140
# Procedure, shortened: as §1
# Potency means the concentration at half of the fitted maximal effect.
Structure (SMILES),Potency (DIV17),outcome (DIV30),Potency (Dd2),Potency (ECU),Potency (FAB9),Potency (GB4),Potency (HB3),Potency (ICS),Potency (JCK),Potency (N140)
CC(=O)NS(=O)(=O)c1ccc(N)cc1,inactive,inactive,inactive,inactive,inactive,inactive,inactive,inactive,inactive,inactive
CCOC(=O)c1cccnc1,inactive,inactive,inactive,inactive,inactive,inactive,inactive,inactive,inactive,inactive
CNCc1ccccc1,inactive,inactive,inactive,inactive,inactive,inactive,inactive,inactive,inactive,inactive
O=C(O)Cc1ccc(CCNS(=O)(=O)c2ccc(Cl)cc2)cc1,inactive,inactive,inactive,inactive,inactive,inactive,inactive,inactive,inactive,inactive
Cc1cc(=O)[nH]c(=S)[nH]1,inactive,inactive,inactive,inactive,inactive,inactive,inactive,inactive,inactive,inactive
CC(=O)SC[C@@H](Cc1ccccc1)C(=O)NCC(=O)OCc1ccccc1,inactive,inactive,inactive,inactive,inactive,inactive,inactive,,inactive,inactive
C[C@H]1COc2c(C3(N)CC3)c(F)cc3c(=O)c(C(=O)O)cn1c23,inactive,inactive,inactive,inactive,inactive,,inactive,inactive,inactive,inactive
O=C(O)Cn1c(C(=O)Nc2nc(-c3ccccc3Cl)cs2)cc2ccccc21,inactive,inactive,inactive,inactive,inactive,inactive,inactive,,inactive,inactive
Cc1ccccc1N=Nc1ccc(N=Nc2c(O)ccc3ccccc23)c(C)c1,inactive,inactive,inactive,inactive,inactive,inactive,inactive,inactive,inactive,inactive
Nc1ccncc1N,inactive,inactive,inactive,inactive,inactive,inactive,inactive,inactive,inactive,inactive
Cc1c(NC(=O)c2cccnc2)c(=O)n(-c2ccccc2)n1C,inactive,inactive,inactive,inactive,inactive,inactive,inactive,inactive,inactive,inactive
CC(=O)NCc1c(I)c(NC(C)=O)c(I)c(C(=O)O)c1I,inactive,inactive,inactive,inactive,inactive,inactive,inactive,inactive,11.2 µM (active),inactive
COc1ccccc1Oc1c(NS(=O)(=O)c2ccc(C(C)(C)C)cc2)nc(-c2ncccn2)nc1OCCO,inactive,inactive,inactive,inactive,inactive,inactive,inactive,,inactive,inactive
COc1cc(C(=O)NCCCCCC(=O)O)cc(OC)c1OC,inactive,inactive,inactive,inactive,inactive,inactive,inactive,inactive,,inactive
CCCCCCCC(=O)OCC(O)CO (stereo not drawn),inactive,inactive,inactive,inactive,inactive,inactive,inactive,inactive,inactive,inactive
CN1CCCN=C1COC(=O)C(O)(c1ccccc1)C1CCCCC1 (stereo not drawn),inactive,inactive,inactive,inactive,inactive,,inactive,inactive,inactive,inactive
Cc1ccc(S(=O)(=O)NC(=O)NC2CCCCCCC2)cc1,inactive,inactive,inactive,inactive,inactive,inactive,inactive,inactive,inactive,inactive
O=C(Cn1ccnc1[N+](=O)[O-])NCc1ccccc1,inactive,inactive,inactive,inactive,inactive,inactive,inactive,inactive,inactive,inactive
CC(C)(C)C(=O)OCOC(=O)[C@@H]1N2C(=O)[C@@H](NC(=O)[C@H](N)c3ccccc3)[C@H]2SC1(C)C,inactive,inactive,inactive,inactive,inactive,inactive,inactive,inactive,inactive,inactive
CCCNC(C)(C)COC(=O)c1ccccc1,inactive,inactive,inactive,inactive,inactive,,inactive,inactive,inactive,inactive
O=c1[nH]c2cc(C(F)(F)F)c(N3CCOCC3)cc2n(CP(=O)(O)O)c1=O,inactive,inactive,inactive,inactive,inactive,inactive,inactive,inactive,inactive,inactive

# — PubChem BioAssay (NCATS)
